From PubChem
A selection: hits, their analogues and other compounds. The true share with any hit is near 3.1%.
FGF22 binding: binders of human FGF22 protein, primary screen, FGF22 synaptogenesis inhibitor project, biophysical, thermal shift, single point; activity (Tm shift, normalised), % at 9.99 µM; recombinant FGF22 thermal shift, SYPRO orange fluorescence; percent of sucrose octasulfate shift, DMSO zero; 340,000 compounds, 1.5% hits;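 active = mean Tm shift, scaled 0 neutral to 100 positive control, at about 1.3% or above, every replicate too, limit read from the data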
ERAP1 inh: human ERAP1 aminopeptidase inhibitors, primary screen, biochemical, single point, plate reader. recombinant ERAP1, Leu-AMC fluorescence, 60 min. inhibition, % at 10.7 µM. 340,000 compounds, 0.15% hits. AID 652197, 2013;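 active = mean replicate inhibition of at least 30%, or all replicates individually reaching that 30% level; inactive = mean below 30% and not every replicate reaching it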
Target sequence (Q9NZ08 whole entry, looked up): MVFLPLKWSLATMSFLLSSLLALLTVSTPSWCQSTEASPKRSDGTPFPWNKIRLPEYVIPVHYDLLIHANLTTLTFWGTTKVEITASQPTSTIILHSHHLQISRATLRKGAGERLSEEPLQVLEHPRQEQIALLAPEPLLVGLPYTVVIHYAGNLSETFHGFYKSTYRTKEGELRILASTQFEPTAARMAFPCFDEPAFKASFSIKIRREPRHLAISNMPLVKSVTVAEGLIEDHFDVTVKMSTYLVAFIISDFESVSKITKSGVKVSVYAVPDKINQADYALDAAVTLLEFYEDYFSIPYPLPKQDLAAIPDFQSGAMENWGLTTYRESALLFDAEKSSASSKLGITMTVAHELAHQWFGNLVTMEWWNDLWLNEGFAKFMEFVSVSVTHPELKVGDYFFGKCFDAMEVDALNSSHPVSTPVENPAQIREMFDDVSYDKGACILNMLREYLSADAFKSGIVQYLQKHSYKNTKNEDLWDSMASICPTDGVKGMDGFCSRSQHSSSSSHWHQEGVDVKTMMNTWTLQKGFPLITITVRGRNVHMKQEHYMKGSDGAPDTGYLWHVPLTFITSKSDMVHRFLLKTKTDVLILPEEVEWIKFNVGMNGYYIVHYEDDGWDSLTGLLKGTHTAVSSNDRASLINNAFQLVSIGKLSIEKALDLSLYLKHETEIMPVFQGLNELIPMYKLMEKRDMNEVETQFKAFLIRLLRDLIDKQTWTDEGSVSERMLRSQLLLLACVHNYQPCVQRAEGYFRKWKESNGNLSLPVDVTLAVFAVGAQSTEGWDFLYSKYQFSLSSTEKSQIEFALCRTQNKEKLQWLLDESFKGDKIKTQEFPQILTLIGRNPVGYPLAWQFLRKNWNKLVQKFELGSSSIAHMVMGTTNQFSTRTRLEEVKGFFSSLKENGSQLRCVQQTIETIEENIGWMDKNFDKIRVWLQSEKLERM
SIRT5 inh: SIRT5 desuccinylase inhibitors, primary screen, biochemical, fluorescence imaging, single point, set 5; AID 652115, 2013; 330,000 compounds, 1.1% hits; Purified SirT5, succinyl-peptide AMC, trypsin-coupled fluorescence; inhibition, % at 15 µM; NAD-dependent protein deacylase sirtuin-5, mitochondrial (Homo sapiens), Q9NXA8; in the data active = inhibition above about 15%
CASP6 VEID inh: human caspase-6 inhibitors, primary screen, biochemical, VEID-R110 fluorescence, single point, set 2 | inhibition, % at 12.5 µM | purified caspase-6, Z-VEID-R110 cleavage fluorescence | P55212 | 350,000 compounds, 0.53% hits;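 active = mean inhibition across replicates at least about 35%, with every replicate also reaching that limit, limit read from the data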
Each line names hits and unclear results; the compound was inactive in the other large screens; ! = repeats disagree.

C[C@@H](O)C#Cc1ccc2c(c1)O[C@H](CN(C)Cc1ccccc1)[C@@H](C)CN([C@@H](C)CO)S2(=O)=O	none
COc1ccc(S(=O)(=O)N2CCCCN3[C@H](CO)[C@H](c4ccc(C#CC(C)C)cc4)[C@H]3C2)cc1	SIRT5 inh 20
Cc1noc(C)c1S(=O)(=O)Nc1ccc2c(c1)C(=O)N([C@@H](C)CO)C[C@@H](C)[C@@H](CN(C)Cc1ccncc1)OCCCC[C@@H](C)O2	none
CCCCCC1(C(=O)OCC)CC(CSC(=N)N)OC1=O (stereo not given)	FGF22 binding 43.5
C[C@@H]1CCCCO[C@@H](CN(C)Cc2ccc(C(F)(F)F)cc2)[C@H](C)CN([C@@H](C)CO)C(=O)c2cc(NS(=O)(=O)c3ccc(Cl)cc3)ccc2O1	SIRT5 inh 17.8
C[C@@H](O)CNC(=O)c1[nH]cnc1C(=O)Nc1cccc(Cl)c1	none
Cc1ccc(N(CN2C(=O)c3ccccc3C2=O)C(=O)c2ccc([N+](=O)[O-])cc2[N+](=O)[O-])cc1	SIRT5 inh 112.0
O=S(=O)(c1cccs1)N1CCCCN2[C@H](C1)[C@H](c1ccc(C3=CCCC3)cc1)[C@@H]2CO	none
CCOC(=O)/C(C)=N/NC(=O)c1ccc([N+](=O)[O-])cc1	FGF22 binding 44
CC(NC(=O)CSc1n[nH]c(=O)[nH]c1=O)C1CC2CCC1C2 (stereo not given)	none (no result: ERAP1 inh)
CSc1ccccc1NC(=O)COC(=O)Cc1cccs1	FGF22 binding 43
O=C(COC(=O)c1cccnc1Cl)NCc1cccs1	FGF22 binding 43 (no result: CASP6 VEID inh)
CC1=C(C(=O)Nc2cccc([N+](=O)[O-])c2)C2(CCC(C)CC2)OC1=O (stereo not given)	FGF22 binding 44
CN(C)C(=O)C[C@@H]1CC[C@@H]2[C@@H](COc3ccc(NC(=O)Nc4cccc(Cl)c4)cc3C(=O)N2C)O1	none
C[C@@H]1CN([C@H](C)CO)C(=O)c2cc(NC(=O)Nc3cccc4ccccc34)ccc2O[C@@H](C)CCCCO[C@@H]1CN(C)S(=O)(=O)c1cccs1	none (no result: ERAP1 inh, SIRT5 inh, CASP6 VEID inh)
Cc1ccccc1OCC1CNC(=O)O1 (stereo not given)	FGF22 binding 43
Cn1cccc1Cc1nnc(SCC(=O)N2CCCC2)n1CCc1ccccc1	FGF22 binding 43 (no result: SIRT5 inh)
COc1ccc(C(=O)NCC(=O)OCc2ccc(Cl)cc2Cl)cc1OC	none
C[C@H](CO)N1C[C@H](C)[C@H](CN(C)Cc2ccc(-c3ccccc3)cc2)Oc2ccc(NC(=O)CCCCCC(=O)Nc3ccccc3N)cc2C1=O	SIRT5 inh 23
CC(C)NC(=O)N(C)C[C@@H]1Oc2cc(C#Cc3ccccn3)ccc2S(=O)(=O)N([C@@H](C)CO)C[C@@H]1C	none
CC1=CCC2([N+](=O)[O-])CN(CC(=O)O)CC1([N+](=O)[O-])C2 (stereo not given)	none
C#CCOc1ccc(CNC[C@H]2O[C@@H](n3ccc(N)nc3=O)[C@H](O)[C@@H]2O)cc1	CASP6 VEID inh 39
COc1ccc(NC(=O)C2=C(C)NC(=O)NC2c2cccs2)c(OC)c1 (stereo not given)	FGF22 binding 44 (no result: CASP6 VEID inh)
COc1ccccc1OCCNC(=O)C1CC(=O)N(c2ccccc2OC)C1 (stereo not given)	none
Cc1ccc(-c2cc(C(=O)OCC(=O)N(C)C3CCS(=O)(=O)C3)c3ccccc3n2)o1 (stereo not given)	FGF22 binding 43
CCCCOc1ccc(/C=C/C(=O)OCC(=O)c2c(N)n(C)c(=O)n(C)c2=O)cc1OCC	none
O=C(C[C@H]1CC[C@H]2[C@@H](COC[C@@H](O)CN2S(=O)(=O)c2cccc(Cl)c2)O1)NC1CCC1	none
CCOC(=O)[C@]12CCC=C1N(Cc1ccco1)C(=O)[C@H](CC(=O)NCc1ccc(C)o1)C2	FGF22 binding 43.2 (no result: SIRT5 inh)
